The source of these data is PubChem BioAssay (NCI).

This is part of a sample that, as a whole, favours compounds with a hit. Of some 83,000 tested, about 20% had one in any assay.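 Assay: single dose, 48 h. Readout: percent growth (0 = no net growth; negative = cell death). Active: <10.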 Unmarked numbers belong to inactive results. Active and inactive are the calls of the source.

The test system of the first test is NCI-H460 lung. Description: NCI-60 one-dose screen, 48 h (100 = growth as untreated, 0 = no growth, -100 = all killed). To be noted: 10 µM unless noted.
For `Nc1ccccc1-c1ccc(-c2ccc(Cl)cc2)c2c1[nH]c1ccccc12`, the growth is 88.6%.
Take `OC(CNC1CCCCC1)Cn1c2ccc(I)cc2c2cc(I)ccc21` (stereo not drawn): the growth is 70.1%.
As to `COc1cc(C(=O)NN=C2c3ccccc3-c3ccccc32)cc(OC)c1OC`, the growth was 11.2%.
`C=C(C)CCC(C)N1CCC(N2CCC(C(=O)NCCc3ccccc3)CC2)CC1` (stereo not drawn): the growth is 40.4%.
With `C#CCn1cc(C=C2C(=O)N(C)C(=O)N(C)C2=O)c2cc(Cl)ccc21`, the growth is 106%.
Regarding `O=C(Nc1ccc(C23CC4CC(CC(c5ccccc5)(C4)C2)C3)cc1)c1cccs1`, the growth is 69.9%.
Same read-out and setting: with `O=C(Cc1ccccc1)NC(c1ccc(Cl)cc1)c1c(O)ccc2ccccc12` (stereo not drawn) the figure was 5.44% (active); with `COc1ccc(CSc2nnc(SCC(=O)Nc3ccc(Cl)cc3)s2)cc1`, 37.6%; with `O=C(COc1cc(O)c2c(=O)cc(-c3ccccc3)oc2c1)Nc1ccccc1C(F)(F)F`, -42.5% (active).
Regarding `Cc1cc(OC(=O)c2ccc([N+](=O)[O-])cc2)nc2[nH]c(=O)sc12`, the growth was 105%.
For `O=c1oc2ccc(F)cc2c(=O)n1-c1ccc(I)cc1F`, the growth is 3.08% (active).
`O=Cc1c(OCc2cnnn2CC(=O)Nc2ccc(Br)cc2)ccc2ccccc12`: the growth is 97.3%.
For the compound `COc1ccc2[nH]c(O)c(N=NC(=O)c3oc4ccccc4c3C)c2c1`, the growth is -22.8% (active).
Same read-out and setting: the same measure for `Cc1cc(Nc2ccc(OCc3ccccc3)cc2)nc2cc(O)ccc12`: 47.2%; for `O=C(COc1cc(O)c2c(=O)cc(-c3ccccc3)oc2c1)Nc1ccccc1`: 61.6%; for `O=C(Nc1ccc(-c2nc3ccc(NC(=O)c4ccc(Cl)cc4)cc3[nH]2)cc1)c1ccc(Cl)cc1`: 26.3%.
As to `O=C1c2cc(Br)ccc2Oc2cc([N+](=O)[O-])ccc2N1c1ccc(I)cc1F`, the growth is 102%.
Same read-out and setting: with `Cc1ccc2nc(NC(=O)CSC(=S)N3CCN(c4ccccc4)CC3)sc2c1` the figure was 112%; with `CCCCCCC(O)(c1ccc(F)cc1)C(CN1CCOCC1)c1ccccc1` (stereo not drawn), 16.1%.
In the case of `COc1ccc(CCN2CCC(CN(C)Cc3cnn(-c4ccccc4)c3)CC2)cc1`, the growth was 3.48% (active).
Same read-out and setting: the same measure for `NC(=O)CSc1nc(-c2ccc(F)cc2)cc(-c2ccco2)n1`: 110%; for `CCCSC1=NC2C(N(CC)C(=O)N2CC)N1/N=C/C=C/c1ccccc1[N+](=O)[O-]` (stereo not drawn): 5.1% (active); for `O=c1oc2ccc(Cl)cc2c(=O)n1-c1ccc(I)cc1F`: 2.33% (active).
On the same count and under the same terms, with `COc1ccc(C2NCCc3c2[nH]c2ccccc32)cc1CN1CCN(c2ccc(F)cc2)CC1` (stereo not drawn) the figure was 5.7% (active); with `Cc1sc2ncnc(Sc3nc4ccccc4[nH]3)c2c1C`, -78.9% (active).
`FC(F)(F)c1cccc(CNC2CCN(CCc3ccccc3)CC2)c1`: the growth was 59.8%.
With `O=C(Nc1ccc(I)cc1F)c1cc(Br)ccc1O`, the growth was 2.62% (active).
For `Cc1ccc2[nH]c(=O)cc(-n3nncc3Cn3c4ccccc4c4ccccc43)c2c1`, the growth is 102%.
`CC(=O)n1cc(-c2c[nH]c3ccccc23)c(-c2ccc(Cl)cc2)n1`: the growth is 82.3%.
On the same count and under the same terms, the same measure for `CC[C@H](C)[C@@H](C(=O)OC)n1cc(CNC(=O)[C@@H](Cc2ccccc2)NC(=O)OCc2ccccc2)nn1`: 104%.
On to `O=C(Nc1ccc(I)cc1F)c1cc(Cl)ccc1O`, for which the growth was 4% (active).
On the same count and under the same terms, with `NNC(=O)CNC(=O)Nc1n[nH]c(=S)s1` the figure was 105%; with `COc1ccc(Nc2cc(C)nc(NCc3ccccc3)n2)cc1`, 11.9%.
The same measure, in the same setting: the same measure for `O=C(Nc1ccc(N2CCNCC2)cn1)c1[nH]ncc1Nc1ncnc2sc3c(c12)CCC3`: -59.2% (active); for `COc1c(B(O)O)cccc1-c1nc2ccc3[nH]ncc3c2c2c1C1CCC2C1` (stereo not drawn): 51%; for `COC(=O)c1cc2c(n1Cc1ccccc1)-c1oncc1CCC2`: 94.7%.
Turning to `O=C(Nc1ccc(N2CCNCC2)cc1)c1[nH]ncc1Nc1cc(C2CC2)ncn1`, the growth was 38.9%.
Take `CC(C)CCNCC(O)Cn1c2ccccc2c2ccccc21` (stereo not drawn): the growth is 1.52% (active).
With `COc1cc(/C=C2\CN(C)C/C(=C\c3cc(CN4CCOCC4)c(O)c(OC)c3)C2=O)cc(CN2CCOCC2)c1O`, the growth is 15.2%.

The next test concerns HOP-92 NSCLC. Described as above. As to conditions: 10 µM unless noted.
On to `Nc1ccccc1-c1ccc(-c2ccc(Cl)cc2)c2c1[nH]c1ccccc12`, for which the growth is 7.99% (active).
Same read-out and setting: the same measure for `OC(CNC1CCCCC1)Cn1c2ccc(I)cc2c2cc(I)ccc21` (stereo not drawn): -0.53% (active); for `COc1cc(C(=O)NN=C2c3ccccc3-c3ccccc32)cc(OC)c1OC`: 42.4%; for `C=C(C)CCC(C)N1CCC(N2CCC(C(=O)NCCc3ccccc3)CC2)CC1` (stereo not drawn): 71%.
As to `C#CCn1cc(C=C2C(=O)N(C)C(=O)N(C)C2=O)c2cc(Cl)ccc21`, the growth was 107%.
In the case of `O=C(Nc1ccc(C23CC4CC(CC(c5ccccc5)(C4)C2)C3)cc1)c1cccs1`, the growth is 86.5%.
On the same count and under the same terms, the same measure for `O=C(Cc1ccccc1)NC(c1ccc(Cl)cc1)c1c(O)ccc2ccccc12` (stereo not drawn): -19.9% (active); for `COc1ccc(CSc2nnc(SCC(=O)Nc3ccc(Cl)cc3)s2)cc1`: 78%; for `O=C(COc1cc(O)c2c(=O)cc(-c3ccccc3)oc2c1)Nc1ccccc1C(F)(F)F`: 51.6%.
Turning to `Cc1cc(OC(=O)c2ccc([N+](=O)[O-])cc2)nc2[nH]c(=O)sc12`, the growth was 105%.
On to `O=c1oc2ccc(F)cc2c(=O)n1-c1ccc(I)cc1F`, for which the growth is -17.6% (active).
In the case of `O=Cc1c(OCc2cnnn2CC(=O)Nc2ccc(Br)cc2)ccc2ccccc12`, the growth is 85.7%.
For the compound `COc1ccc2[nH]c(O)c(N=NC(=O)c3oc4ccccc4c3C)c2c1`, the growth is -44% (active).
With `Cc1cc(Nc2ccc(OCc3ccccc3)cc2)nc2cc(O)ccc12`, the growth is 15.8%.
On to `O=C(COc1cc(O)c2c(=O)cc(-c3ccccc3)oc2c1)Nc1ccccc1`, for which the growth was 89.9%.
In the case of `O=C(Nc1ccc(-c2nc3ccc(NC(=O)c4ccc(Cl)cc4)cc3[nH]2)cc1)c1ccc(Cl)cc1`, the growth was 41.2%.
For `O=C1c2cc(Br)ccc2Oc2cc([N+](=O)[O-])ccc2N1c1ccc(I)cc1F`, the growth was 101%.
On the same count and under the same terms, with `Cc1ccc2nc(NC(=O)CSC(=S)N3CCN(c4ccccc4)CC3)sc2c1` the figure was 82.6%; with `CCCCCCC(O)(c1ccc(F)cc1)C(CN1CCOCC1)c1ccccc1` (stereo not drawn), -16.1% (active); with `COc1ccc(CCN2CCC(CN(C)Cc3cnn(-c4ccccc4)c3)CC2)cc1`, 37.3%.
On the same count and under the same terms, with `NC(=O)CSc1nc(-c2ccc(F)cc2)cc(-c2ccco2)n1` the figure was 101%; with `CCCSC1=NC2C(N(CC)C(=O)N2CC)N1/N=C/C=C/c1ccccc1[N+](=O)[O-]` (stereo not drawn), 102%.
On to `O=c1oc2ccc(Cl)cc2c(=O)n1-c1ccc(I)cc1F`, for which the growth is -16.5% (active).
Turning to `COc1ccc(C2NCCc3c2[nH]c2ccccc32)cc1CN1CCN(c2ccc(F)cc2)CC1` (stereo not drawn), the growth is -18.7% (active).
On to `Cc1sc2ncnc(Sc3nc4ccccc4[nH]3)c2c1C`, for which the growth is -12.1% (active).
In the case of `FC(F)(F)c1cccc(CNC2CCN(CCc3ccccc3)CC2)c1`, the growth was 15.7%.
As for `O=C(Nc1ccc(I)cc1F)c1cc(Br)ccc1O`, the growth was -10.8% (active).
`Cc1ccc2[nH]c(=O)cc(-n3nncc3Cn3c4ccccc4c4ccccc43)c2c1`: the growth is 89.8%.
On the same count and under the same terms, the same measure for `CC(=O)n1cc(-c2c[nH]c3ccccc23)c(-c2ccc(Cl)cc2)n1`: 79.7%; for `CC[C@H](C)[C@@H](C(=O)OC)n1cc(CNC(=O)[C@@H](Cc2ccccc2)NC(=O)OCc2ccccc2)nn1`: 96.4%; for `O=C(Nc1ccc(I)cc1F)c1cc(Cl)ccc1O`: -15.8% (active).
For `NNC(=O)CNC(=O)Nc1n[nH]c(=S)s1`, the growth was 91.7%.
With `COc1ccc(Nc2cc(C)nc(NCc3ccccc3)n2)cc1`, the growth is 21.6%.
On to `O=C(Nc1ccc(N2CCNCC2)cn1)c1[nH]ncc1Nc1ncnc2sc3c(c12)CCC3`, for which the growth is 37.9%.
Take `COc1c(B(O)O)cccc1-c1nc2ccc3[nH]ncc3c2c2c1C1CCC2C1` (stereo not drawn): the growth is 108%.
In the case of `COC(=O)c1cc2c(n1Cc1ccccc1)-c1oncc1CCC2`, the growth was 75.3%.
The same measure, in the same setting: the same measure for `O=C(Nc1ccc(N2CCNCC2)cc1)c1[nH]ncc1Nc1cc(C2CC2)ncn1`: 78.1%; for `CC(C)CCNCC(O)Cn1c2ccccc2c2ccccc21` (stereo not drawn): -13.7% (active); for `COc1cc(/C=C2\CN(C)C/C(=C\c3cc(CN4CCOCC4)c(O)c(OC)c3)C2=O)cc(CN2CCOCC2)c1O`: 93.2%.
